Compound activity (PubChem)
Giardia FBPA inh – Giardia lamblia aldolase inhibition; hit rate 0.71% among 290,000; A8B2U2; Potency, µM (top dose mostly 59.6 µM), usual class: inhibitors; purified Giardia FBPA; AID 2451; further: nearly all actives have a fitted effect of over 55% in size
Target sequence (A8B2U2 whole entry, looked up): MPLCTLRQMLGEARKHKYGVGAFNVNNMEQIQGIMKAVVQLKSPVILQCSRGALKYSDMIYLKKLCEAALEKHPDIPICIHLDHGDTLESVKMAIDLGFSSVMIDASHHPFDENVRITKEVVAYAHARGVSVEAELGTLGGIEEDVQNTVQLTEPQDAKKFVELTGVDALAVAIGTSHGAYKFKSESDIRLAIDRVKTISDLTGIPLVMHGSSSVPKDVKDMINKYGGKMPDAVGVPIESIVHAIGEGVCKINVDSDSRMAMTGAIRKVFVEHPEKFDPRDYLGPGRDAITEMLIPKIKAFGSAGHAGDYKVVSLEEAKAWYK
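Giardia FBPA (40 nM reagent) was preincubated 10 min at RT with compound (up to 57.5 uM final), then substrate plus GAPDH/TPI/NAD/arsenate coupling system with diaphorase/resazurin was added; resorufin fluorescence (525/598 nm) was read after 20 min.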
Shiga toxin inh – inhibitors of Shiga toxin in Vero cells; AID 2315; Vero cells, Shiga toxin protein synthesis inhibition reporter; inhibition, % at 38.7 µM; hit rate 9.2% among 290,000; in the data active means inhibition mostly above about 28%, no sharp cut-off; inactive means mostly below about 43%
RE007 growth inh – less growth of the S. pombe RE007 Vpr strain | S. pombe RE007 Vpr strain, BacTiter-Glo ATP luminescence, 24 h | Potency, µM (top dose mostly 92.2 µM), hits mostly inhibitors | AID 651644 | hit rate 0.21% among 360,000; active means well fitted falling curve with a large enough effect; inconclusive means small, poorly fitted or top-dose-only effect; inactive means no such curve, though single readings can be large or run the other way; further: nearly all actives have a fitted effect of over 50% in size
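Fission yeast strain RE007, carrying one chromosomally integrated HIV-1 vpr copy, was seeded at OD 0.01 in PMG+AL medium with 23 nL pinned compound. After 24 h at 30 °C and 99% humidity, viability was read by BacTiter-Glo luminescence.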
CHX counter – counter-screen hit for Shiga toxin inhibitors, cycloheximide. cell reporter, cycloheximide protein synthesis inhibition counterscreen. AID 2314. hit rate 12% among 300,000. max response, %; in the data active means max response mostly above about 13%, no sharp cut-off; inactive means mostly below about 14%; further: read at 38.3 µM for the half of the compounds with a filed dose
Tb PYK inh – T. brucei pyruvate kinase inhibition; Q57TT1; TbPYK enzyme, Kinase-Glo Plus ATP luminescence, 45 min; Potency, µM (top dose mostly 76.8 µM), usual class: inhibitors; hit rate 0.12% among 410,000; AID 624173; further: nearly all actives have a fitted effect of over 50% in size
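Screened from lowest to highest concentration, compounds were pinned into TbPYK/substrate mixtures, and ADP (130 uM final) was added. Plates sat at room temperature for 45 min prior to Kinase-Glo Plus detection by luminescence.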
LmPK inhibitor – inhibitors of Leishmania mexicana pyruvate kinase | Q27686 | hit rate 0.37% among 290,000 | Potency, µM (series often up to 57.5 µM), most hits filed as inhibitors | purified LmPK, Kinase-Glo ATP luminescence, 1 h
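0.1 nM LmPK, 0.5 mM PEP, 0.1 mM ADP; 50 mM imidazole pH 7.2, 7 mM MgCl2, 50 mM KCl; 1 h RT. Kinase-Glo luminescence readout, normalized to no-enzyme (full inhibition) and uninhibited wells.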
Each line names hits and unclear results; the compound was inactive in the other large screens. The entries come from a sample that favours hits as a whole. Unless noted, the call rests on the fitted dose curve; in most records, active means well fitted curve in the direction sought with a large enough effect; inconclusive means small, poorly fitted or top-dose-only effect, or another doubt; inactive means no such curve, though single readings can be large; an effect the other way counts as inactive or inconclusive.

O=C(N/N=C/c1ccoc1)c1ccccc1F	Shiga toxin inh 89.8, CHX counter 74.6
Clc1cc(Cl)cc(C2=NC(Cc3ccccc3)CO2)c1 (stereo not drawn)	none (no result: Giardia FBPA inh, Shiga toxin inh, CHX counter, LmPK inhibitor)
Cc1[nH]c2ccc(-c3n[nH]c(=S)n3C)cc2c1C	Tb PYK inh inconclusive
O=C(Nc1cccc(-c2nc3ccccc3o2)c1)c1cccnc1	none
Cc1cccc(-n2cnc3cc(C(=O)NCc4ccccc4Cl)ccc32)c1	none (no result: Giardia FBPA inh, Shiga toxin inh, RE007 growth inh, CHX counter, LmPK inhibitor)
O=C(NC1CC1)C1=C[C@H](C2CCCCC2)C[C@H](OCc2ccc(CO)cc2)O1	Shiga toxin inh 35.3, CHX counter 12.7
COc1ccc(NC(=O)CN(c2ccc(C)cc2)S(=O)(=O)c2cccc3nonc23)cc1OC	none (no result: Giardia FBPA inh, Shiga toxin inh, RE007 growth inh, CHX counter, LmPK inhibitor)
CCOC(=O)c1ccc(NC(=O)c2cc3cc(C)ccc3n2C)cc1	none (no result: Giardia FBPA inh, Shiga toxin inh, RE007 growth inh, CHX counter, LmPK inhibitor)
Cc1ccc(NC(=O)Nc2nc(-c3ccc(C)s3)cs2)cc1	none
COc1ccc(NC(=O)C/C(C)=N/NC(=O)c2ccco2)c([N+](=O)[O-])c1	Shiga toxin inh 93, CHX counter 19
COc1cccc(-c2nc(CS(=O)(=O)c3ccccc3)no2)c1	Shiga toxin inh 91, CHX counter 51
Fc1ccc(Cn2nnc(-c3ccc(Cl)cc3)n2)cc1	Shiga toxin inh 56, CHX counter 34
COc1ccc(C2CC(c3ccc(OC)c(OC)c3)=NN2C(=O)c2ccccc2)cc1 (stereo not drawn)	none
O=C(Nc1ccccc1)Nc1nnc(/C=C/c2ccccc2Cl)s1	none
O=C(N/N=C/c1ccccc1[N+](=O)[O-])c1ccc2nc[nH]c2c1	CHX counter 18
C[C@]12CCC(=O)C=C1CC[C@H]1C2CC[C@@]2(C)[C@@H]1CC[C@]2(C)O (stereo partly drawn)	none (no result: Giardia FBPA inh, Shiga toxin inh, RE007 growth inh, CHX counter, LmPK inhibitor)
Cc1ccc(-n2cc(C(=O)c3ccc(F)cc3)nn2)cc1Cl	Shiga toxin inh 75, CHX counter 37
Cc1ccc(NC(=O)c2ccnc(C(C)(C)C)c2)cc1	Shiga toxin inh 71, CHX counter 16
COc1cc(N=Nc2ccccc2C(=O)O)ccc1O	Giardia FBPA inh inconclusive
O=C(Cn1nnc(-c2ccc(F)cc2)n1)OCC(=O)c1ccccc1	none
CN1CCN(c2ccc(-c3ccc4ccccc4n3)cc2)CC1	RE007 growth inh inconclusive
COc1ccc(-c2ccnc(-c3ccncc3)n2)cc1	none
O=C(CCc1nnc(Cc2ccc(-c3ccccc3)cc2)o1)N1CCCC1	none
CCOC(=O)C1CCC(CN(Cc2ccc(Cl)cc2)S(=O)(=O)c2ccc(F)c(C(=O)Nc3cccc(F)c3)c2)CC1 (stereo not drawn)	none (no result: Giardia FBPA inh, Shiga toxin inh, RE007 growth inh, CHX counter, LmPK inhibitor)
Clc1ccc(-c2cnc3cccnn23)cc1	none (no result: Giardia FBPA inh, Shiga toxin inh, CHX counter, LmPK inhibitor)
Cc1cccc(/C=C/c2nc3ccccc3c(=O)[nH]2)c1	Shiga toxin inh 112, CHX counter 29, LmPK inhibitor inconclusive
COc1ccc(C2=NN(c3nc(-c4ccccc4)c(CC(=O)O)s3)C(c3ccco3)C2)cc1 (stereo not drawn)	Shiga toxin inh 48, CHX counter 18
Clc1cccc2sc(N3CCCCC3)nc12	Shiga toxin inh 81.9, CHX counter 32.4
Cc1ccc(C)n1-c1ccc(C(=O)Nc2ccccc2F)cc1	Shiga toxin inh 102, CHX counter 57
Cc1cc2cc(C=C(C#N)C#N)c(Cl)nc2cc1C	Giardia FBPA inh inconclusive, Shiga toxin inh active, CHX counter 25.2 (no result: RE007 growth inh)
CCN1CCN(c2ncnc3c2cnn3-c2ccc(Cl)cc2)CC1	Shiga toxin inh 73.9, CHX counter 45.0
CCOc1ccc(NC(=O)Cn2c(=O)n(-c3ccccc3)c(=O)c3ccc(C(=O)NCc4ccc5c(c4)OCO5)cc32)cc1	none (no result: Giardia FBPA inh, Shiga toxin inh, RE007 growth inh, CHX counter, LmPK inhibitor)
COC(=O)C1=C[C@@H](C(=O)OC)C2C3=C(C(=O)[C@]2(CC(C)C)NC(=O)c2ccccc2)[C@H](C)n2c(=O)n(C)c(=O)n2[C@@H]3C1 (stereo partly drawn)	none (no result: RE007 growth inh, Tb PYK inh, LmPK inhibitor)
CCc1[nH]c(=S)c(C#N)c2c1CCCC2	Tb PYK inh 15.8µM
CCCCc1ccc(NC(=O)CN(C)CC(=O)Nc2ccccc2Cl)cc1	none
Cc1ccc(N2CCN(C(=O)c3cnn(-c4ccc(F)cc4F)c3C3CCN(C(=O)OC(C)(C)C)CC3)CC2)c(C)c1	none (no result: Giardia FBPA inh, Shiga toxin inh, RE007 growth inh, CHX counter, LmPK inhibitor)
COc1cccc(/C=C/c2nc3c(cnn3-c3ccccc3)c(=O)[nH]2)c1	CHX counter 15
C=CCn1cnc2c(NCc3ccccc3)ncnc21	Shiga toxin inh 91, CHX counter 50
COc1cccc(NC(=O)COc2ccc(Br)c(C)c2)c1	CHX counter 11.6
CN(C)c1ccc(/C=N/n2c(-c3ccccc3Br)n[nH]c2=S)cc1	CHX counter 17, Tb PYK inh inconclusive
O=C(/C=C/NNC(=O)c1ccccc1)c1ccc(Br)cc1	Shiga toxin inh 71, CHX counter 47
CC(=O)Nc1ccccc1-c1nc2ccccc2n(C(C)C(=O)Nc2ccccc2C(F)(F)F)c1=O (stereo not drawn)	none (no result: Giardia FBPA inh, Shiga toxin inh, RE007 growth inh, CHX counter, LmPK inhibitor)
CC(=O)c1cccc(NC(=O)c2cnccn2)c1	none
O=C(Nc1nccs1)c1ccc(-c2ccc([N+](=O)[O-])cc2)o1	Shiga toxin inh 120, CHX counter 26
O=C(/C=C/c1ccco1)c1ccc(O)cc1	CHX counter 38.0 (no result: RE007 growth inh, Tb PYK inh)
COc1cc(C(C)=O)ccc1OCC(=O)N1CCc2ccccc2C1	none
Oc1ccc(-c2nccc(-c3ccccn3)n2)cc1	Shiga toxin inh 88, CHX counter 81
CC1CCc2c(sc3nc(C(C)(C)C)nc(N4CCN(C(=O)CCl)CC4)c23)C1 (stereo not drawn)	Shiga toxin inh 46, CHX counter 20
CCOc1ccc(NC(=S)N(Cc2ccc(N(C)C)cc2)Cc2ccco2)cc1	Shiga toxin inh 30, CHX counter 16
O=C(NC(=S)Nc1ccc(N2CCCCC2)cc1)c1ccco1	Shiga toxin inh 91.6, CHX counter 39.1
COc1ccc(C2=NN(C(C#N)c3ccc(OC)c(OC)c3)C(c3ccccc3)C2)cc1 (stereo not drawn)	Shiga toxin inh 113, CHX counter 43
O=C(OCC(=O)C12CC3CC(CC(C3)C1)C2)c1cccnc1Cl	CHX counter 20
C/C(CC(=O)Nc1ccc(Cl)cc1Cl)=N\NC(=O)C(=O)N1CCCC1	none
CC(NC(=O)[C@@H](NC(=O)[C@@H]1Cc2ccccc2CN1)C(C)C)c1ccccc1 (stereo partly drawn)	none
N/C(=N\N=C\c1cccc([N+](=O)[O-])c1)c1nonc1N	Shiga toxin inh 75.7, CHX counter 49.7
O=C(N/N=C/c1cccs1)c1[nH]ncc1Br	Shiga toxin inh 118, CHX counter 55
CN(C)c1ccc(/C=C2\N=C(C(C)(C)C)OC2=O)cc1	none
O=S(=O)(O)OCC1OC(OC2(COS(=O)(=O)O)OC(COS(=O)(=O)O)C(OS(=O)(=O)O)C2OS(=O)(=O)O)C(OS(=O)(=O)O)C(OS(=O)(=O)O)C1OS(=O)(=O)O (stereo not drawn)	none (no result: Giardia FBPA inh, Shiga toxin inh, RE007 growth inh, CHX counter, LmPK inhibitor)
